The values that follow come from PubChem BioAssay (NCI).

Some test systems named below: T-47D breast; BT-549 breast; MDA-MB-435 melanoma; SW-620 colon; MCF7 breast; HCT-116 colon; HCC-2998 colon; KM12 colon.
Holding throughout (assay): NCI-60 one-dose screen, 48 h (100 = growth as untreated, 0 = no growth, -100 = all killed)
Holding throughout (conditions): 10 µM unless noted

Each structure is given as a SMILES string. About 83,000 compounds went through this panel and 20% of them were active in at least one assay; those are over-represented in the sample as a whole.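 Activity criterion: percent growth below 10, measured after cells in 96-well plates were exposed to a single compound concentration for 48 hours.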 A number with no mark means an inactive call. Activity calls are given as the source filed them.

As to `CN1CCC[C@@H]1CCO[C@](C)(c1ccccc1)c1ccc(Cl)cc1`, the growth in the experiment on T-47D breast was 56.1%; in the experiment on BT-549 breast, 69.1%; in the experiment on MDA-MB-435 melanoma it was 49.8%; with SW-620 colon, 80%; with MCF7 breast, 63.3%; in the experiment on HCT-116 colon, 47.9%. Besides, the figures for the growth in the experiment with HCC-2998 colon and in the experiment on KM12 colon were 61.8% and 88%, respectively.
Turning to `O=c1[nH]c(N2CCC(Cc3ccccc3)CC2)nc2sc3c(c12)CCCC3`, the growth with T-47D breast is 96.6%; in the experiment with BT-549 breast, 109%; in the experiment with MDA-MB-435 melanoma, 102%; in the experiment on SW-620 colon, 101%; in the experiment with MCF7 breast it was 98.1%; with HCT-116 colon, 104%. The growth in the experiment on HCC-2998 colon is 103%; in the experiment with KM12 colon, 100%.
In the case of `O=c1[nH]cc(Nc2cc(Cl)c3nonc3c2[N+](=O)[O-])c(=O)[nH]1`, the growth was 101% in the experiment with T-47D breast; 114% in the experiment on BT-549 breast; -41.2% (active) in the experiment with MDA-MB-435 melanoma; 89.8% in the experiment with SW-620 colon; 109% with MCF7 breast; 99.1% with HCT-116 colon. For the same compound, the growth with HCC-2998 colon was 90.6%; with KM12 colon, 109%.
`COc1cccc(-c2nc(-c3ccc(N)cc3)co2)c1`: the growth in the experiment on T-47D breast was 105%; with BT-549 breast, 110%; with MDA-MB-435 melanoma, 93.3%; in the experiment with SW-620 colon it was 113%; in the experiment with MCF7 breast, 98.9%; in the experiment on HCT-116 colon it was 91.5%. Further, the results for the growth in the experiment with HCC-2998 colon and with KM12 colon were 122% and 99.2%, respectively.
For the compound `O=C(COc1ccc(/C=C2\Cc3ccccc3C2=O)cc1)c1ccc(Cl)cc1`, the growth was 102% with T-47D breast; 113% in the experiment with BT-549 breast; 95.4% with MDA-MB-435 melanoma; 107% with SW-620 colon; 97.1% in the experiment with MCF7 breast; 77.7% with HCT-116 colon. For the same compound, the growth was 82.2% with HCC-2998 colon and 107% in the experiment with KM12 colon.
With `O=C(CNC(=O)c1cccc2ccccc12)Nc1ccccc1Oc1cccc(O)c1`, the growth in the experiment on T-47D breast was 42.3% [5 µM]; with BT-549 breast it was 18.7% [5 µM]; with MDA-MB-435 melanoma, -48% [5 µM] (active); in the experiment on SW-620 colon, 20.3% [5 µM]; in the experiment with MCF7 breast it was 20.5% [5 µM]; in the experiment with HCT-116 colon it was 8.18% [5 µM] (active). In addition, the growth with HCC-2998 colon was 58.3% [5 µM]; with KM12 colon it was 22.8% [5 µM].
On to `CN(C)CCCNc1nn2c(=O)c3ccccc3nc2c2ccccc12`, for which the growth in the experiment on T-47D breast is 92.5%; in the experiment on BT-549 breast it was 75.6%; in the experiment with MDA-MB-435 melanoma it was 74.7%; in the experiment with SW-620 colon, 57.9%; in the experiment on MCF7 breast, 26.7%; in the experiment with HCT-116 colon it was 25.2%. For the same compound, the figures for the growth in the experiment with HCC-2998 colon and with KM12 colon were 70.6% and 66.1%, respectively.
As to `COc1cc(-c2nnc(-c3nc(-c4cc(OC)c(OC)c(OC)c4)n4ccccc34)o2)ccc1N`, the growth is 54.5% in the experiment with T-47D breast; 67.1% with BT-549 breast; 82.5% with MDA-MB-435 melanoma; 87% in the experiment with SW-620 colon; 71.2% in the experiment on MCF7 breast; 54.2% in the experiment with HCT-116 colon. Also, the growth with HCC-2998 colon was 89.1%; with KM12 colon, 68.3%.
On to `O=C(O)c1ccc(CNS(=O)(=O)c2ccc3ccccc3c2)cc1`, for which the growth is 100% in the experiment with T-47D breast; 104% in the experiment with BT-549 breast; 110% in the experiment with MDA-MB-435 melanoma; 99.8% in the experiment on SW-620 colon; 107% with MCF7 breast; 109% in the experiment with HCT-116 colon. The growth is 271% with HCC-2998 colon and 101% in the experiment with KM12 colon.
With `CC(=O)Nc1ccc(C(=O)COc2cccc(/C=C3\CCc4ccccc4C3=O)c2)cc1`, the growth in the experiment with T-47D breast is 67.9%; in the experiment on BT-549 breast, 66%; in the experiment with MDA-MB-435 melanoma, 85.8%; with SW-620 colon, 47%; in the experiment on MCF7 breast, 19.6%; with HCT-116 colon, 81%. Besides, the growth is 93.7% in the experiment on HCC-2998 colon and 91% in the experiment with KM12 colon.
As to `CN1CCN(CCCOc2ccc3ncnc(Nc4ccc(OCc5cccc(F)c5)c(Cl)c4)c3c2)CC1`, the growth with T-47D breast was -15.6% (active); in the experiment on BT-549 breast, 72%; with MDA-MB-435 melanoma, -88.4% (active); with SW-620 colon, -78.7% (active); in the experiment on MCF7 breast it was -69.2% (active); in the experiment on HCT-116 colon, -87.9% (active). In addition, the results for the growth with HCC-2998 colon and in the experiment with KM12 colon were -80.9% (active) and -56% (active), respectively.
For `CNCCCn1c2c(c3ccc(F)cc3c1=O)C(=O)c1cc(OC)cnc1-2`, the growth in the experiment with T-47D breast was -2.54% (active); in the experiment with BT-549 breast, -6.14% (active); in the experiment on MDA-MB-435 melanoma, 4.12% (active); in the experiment on SW-620 colon, -2.67% (active); in the experiment with MCF7 breast, 0.0252% (active); in the experiment with HCT-116 colon, -78% (active). For the same compound, the growth was 8% (active) in the experiment on HCC-2998 colon and -0.739% (active) with KM12 colon.
In the case of `CCN(CC)CCSc1ncnc2c1cnn2-c1ccc(S(N)(=O)=O)cc1`, the growth is 102% in the experiment with T-47D breast; 100% in the experiment with BT-549 breast; 76.2% in the experiment with MDA-MB-435 melanoma; 73.5% with SW-620 colon; 83.1% in the experiment with MCF7 breast; 70.6% with HCT-116 colon. Also, the growth was 97.8% in the experiment with HCC-2998 colon and 106% in the experiment with KM12 colon.
As for `NS(=O)(=O)c1ccc(-n2ncc3c(NC4CCCCC4)ncnc32)cc1`, the growth with T-47D breast is 80.4%; in the experiment with BT-549 breast, 108%; in the experiment with MDA-MB-435 melanoma it was 92.5%; with SW-620 colon, 113%; in the experiment on MCF7 breast, 116%; in the experiment with HCT-116 colon, 93.6%. Moreover, the growth in the experiment with HCC-2998 colon is 91.5%; in the experiment on KM12 colon, 83.6%.
In the case of `C[C@]12CCC(=O)C=C1CCC1C2[C@@H](O)C[C@@]2(C)C1CC[C@]2(O)C(=O)COC(=O)CCC(=O)O` (stereo not given in full), the growth is 114% with T-47D breast; 100% with BT-549 breast; 96.3% with MDA-MB-435 melanoma; 113% in the experiment with SW-620 colon; 102% in the experiment on MCF7 breast; 106% with HCT-116 colon. Moreover, the growth with HCC-2998 colon is 98%; in the experiment with KM12 colon it was 109%.
